# Reference: PubChem BioAssay
# Values without a mark were called inactive. The list shows a part of the results. Calls of active or inactive are those of the source. Unless noted, no stated cut-off is given here; in the data, active means inhibition above about 23%; inactive means the rest.
# How the values were obtained:
# [1] = BSA probe fluorescence interference – biochemical, TAMRA-labeled BSA, counter-screen for TCR-CD3 interaction inhibitor project (AID 652035); details: TAMRA-labeled BSA probe fluorescence counterscreen; at 9.4 µM; stronger effect = higher value;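 further: 0% = buffer low control and 100% = reference high control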
# [2] = test system: T-cell receptor (TCR)-CD3 interaction, human; test: blockers of TCR binding to CD3 – biochemical, fluorescence, TAMRA-labeled TCR probe, confirmation (AID 652036; in the data active means inhibition above about 19%); details: TAMRA-labeled TCR probe fluorescence binding assay; at 9.4 µM; stronger effect = higher value
# [3] = test system: transactivating tegument protein VP16 (Human herpesvirus 1); test: compounds suppressing VP16-driven luciferase signal – cell-based, luminescence, single concentration, counter-screen for SRC2 inhibitor project (AID 652007; in the data active means inhibition above about 36%); details: cell-based VP16 transactivation luciferase reporter, at 8.9 µM, stronger effect = higher value
# [4] = biological target: Nuclear receptor coactivator 2 (Homo sapiens) (UniProt Q15596); test: inhibition of GAL4-SRC2 driven luciferase expression – cell-based, luminescence, HEK293, triplicate, confirmation (AID 652008;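 active means mean inhibition above 46.5%, the solvent-only control mean plus 3 SD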;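 further: 0% = DMSO-treated cells and 100% = Gossypol at 36 µM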); details: HEK293 GAL4-SRC2 luciferase reporter, at 8.9 µM, stronger effect = higher value
# [5] = VP16-driven transactivation reporter suppression – cell-based, luminescence, HEK293, counter-screen for COUP-TFII antagonist project (AID 687007; in the data active means inhibition above about 13%); details: HEK293 Gal4-VP16 luciferase reporter, at 8.5 µM, stronger effect = higher value
# [6] = biological target: COUP transcription factor 2 (Homo sapiens) (UniProt P24468); test: retest of COUP-TFII reporter suppressors – cell-based, luciferase reporter, HEK293, triplicate, confirmation (AID 687008;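 active means mean inhibition over three repeats above a set limit taken from the earlier primary screen, cut at about 38% in these data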;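 further: 100% = cells given the luciferase reporter alone without the COUP-TF2 vector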); details: HEK293 NGFI-A luciferase reporter, luminescence; at 8.5 µM; stronger effect = higher value
# [7] = test system: DAF-12 nuclear receptor (Heterodera glycines), GAL4-LBD fusion; test: hgDAF-12 GAL4 fusion reporter activation, retest – cell-based, luminescence, HEK293, GAL4-LBD fusion, confirmation (AID 743050;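 active means mean activation over triplicate wells above the hit cutoff derived from the earlier primary screen, cut at about 11% in these data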;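 further: 0% = DMSO low control and 100% = 2 mM sodium butyrate high control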); details: HEK293 GAL4-hgDAF12 luciferase reporter, agonist mode; at 6.8 µM; stronger effect = higher value; percent of butyrate response
# [8] = biological target: Oxysterols receptor LXR-beta (Homo sapiens) (UniProt P55055); test: nonspecific reporter activation via LXR – cell-based, luminescence, HEK293, H. glycines campaign, counter-screen for hgDAF-12 agonist project, confirmation (AID 743051;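 active means mean activation of the triplicate above a set limit carried over from the primary screen, none filed active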); details: HEK293 Gal4-LXR luciferase reporter, 24 h; at 6.8 µM; stronger effect = higher value
# [9] = biological target: Oxysterols receptor LXR-beta (Homo sapiens) (UniProt P55055); test: nonspecific reporter activation via LXR – cell-based, luminescence, HEK293, H. contortus campaign, counter-screen for hcDAF-12 agonist project, confirmation (AID 743027;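 active means mean percent activation of the reporter above a cutoff set as the average over tested compounds plus their standard deviation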); details: HEK293 Gal4-LXR tk-luc reporter, 24 h, at 6.8 µM, stronger effect = higher value, normalized: DMSO 0%, positive control 100%
# [10] = test system: Nuclear hormone receptor DAF-12 (Haemonchus contortus); test: hcDAF-12 luciferase reporter activation, retest – cell-based, luminescence, HEK293, lit1-tk-luc, triplicate, confirmation (AID 743032;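 active means mean activation across triplicate tests above the threshold derived from the earlier primary screen, cut at about 5.5% in these data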;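 further: 0% = DMSO only wells and 100% = 3 µM Δ7-dafachronic acid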); details: HEK293 hcDAF-12 lit1-tk-luc reporter, at 6.8 µM, stronger effect = higher value, % of Δ7-dafachronic acid response
# Chain of COUP transcription factor 2 (Homo sapiens) (P24468 whole entry, looked up, the tested form may be a part): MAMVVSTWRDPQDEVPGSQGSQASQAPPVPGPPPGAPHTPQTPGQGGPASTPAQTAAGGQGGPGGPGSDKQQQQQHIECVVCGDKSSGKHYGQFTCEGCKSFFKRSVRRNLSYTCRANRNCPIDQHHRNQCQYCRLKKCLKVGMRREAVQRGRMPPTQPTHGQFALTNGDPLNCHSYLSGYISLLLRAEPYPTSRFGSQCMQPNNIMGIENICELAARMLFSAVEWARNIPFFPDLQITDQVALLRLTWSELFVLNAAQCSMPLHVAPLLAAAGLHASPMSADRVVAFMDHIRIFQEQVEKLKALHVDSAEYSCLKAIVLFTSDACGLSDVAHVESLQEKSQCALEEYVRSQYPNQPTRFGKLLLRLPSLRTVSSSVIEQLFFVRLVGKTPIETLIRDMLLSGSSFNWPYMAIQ
# Chain of Oxysterols receptor LXR-beta (Homo sapiens) (P55055 whole entry, looked up, the tested form may be a part): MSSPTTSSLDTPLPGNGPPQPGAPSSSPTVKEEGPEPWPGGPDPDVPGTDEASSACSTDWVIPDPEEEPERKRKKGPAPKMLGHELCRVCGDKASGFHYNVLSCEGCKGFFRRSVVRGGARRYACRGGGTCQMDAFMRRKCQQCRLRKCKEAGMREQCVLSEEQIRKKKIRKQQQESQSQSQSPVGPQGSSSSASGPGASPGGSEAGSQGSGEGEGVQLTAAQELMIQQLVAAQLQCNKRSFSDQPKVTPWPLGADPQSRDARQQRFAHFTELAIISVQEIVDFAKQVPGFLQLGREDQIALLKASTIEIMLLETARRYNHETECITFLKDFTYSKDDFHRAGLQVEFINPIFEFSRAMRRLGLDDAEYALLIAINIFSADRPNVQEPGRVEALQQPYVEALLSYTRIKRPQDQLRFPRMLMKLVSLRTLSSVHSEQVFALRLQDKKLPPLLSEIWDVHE
# Chain of Nuclear receptor coactivator 2 (Homo sapiens) (Q15596 whole entry, looked up, the tested form may be a part): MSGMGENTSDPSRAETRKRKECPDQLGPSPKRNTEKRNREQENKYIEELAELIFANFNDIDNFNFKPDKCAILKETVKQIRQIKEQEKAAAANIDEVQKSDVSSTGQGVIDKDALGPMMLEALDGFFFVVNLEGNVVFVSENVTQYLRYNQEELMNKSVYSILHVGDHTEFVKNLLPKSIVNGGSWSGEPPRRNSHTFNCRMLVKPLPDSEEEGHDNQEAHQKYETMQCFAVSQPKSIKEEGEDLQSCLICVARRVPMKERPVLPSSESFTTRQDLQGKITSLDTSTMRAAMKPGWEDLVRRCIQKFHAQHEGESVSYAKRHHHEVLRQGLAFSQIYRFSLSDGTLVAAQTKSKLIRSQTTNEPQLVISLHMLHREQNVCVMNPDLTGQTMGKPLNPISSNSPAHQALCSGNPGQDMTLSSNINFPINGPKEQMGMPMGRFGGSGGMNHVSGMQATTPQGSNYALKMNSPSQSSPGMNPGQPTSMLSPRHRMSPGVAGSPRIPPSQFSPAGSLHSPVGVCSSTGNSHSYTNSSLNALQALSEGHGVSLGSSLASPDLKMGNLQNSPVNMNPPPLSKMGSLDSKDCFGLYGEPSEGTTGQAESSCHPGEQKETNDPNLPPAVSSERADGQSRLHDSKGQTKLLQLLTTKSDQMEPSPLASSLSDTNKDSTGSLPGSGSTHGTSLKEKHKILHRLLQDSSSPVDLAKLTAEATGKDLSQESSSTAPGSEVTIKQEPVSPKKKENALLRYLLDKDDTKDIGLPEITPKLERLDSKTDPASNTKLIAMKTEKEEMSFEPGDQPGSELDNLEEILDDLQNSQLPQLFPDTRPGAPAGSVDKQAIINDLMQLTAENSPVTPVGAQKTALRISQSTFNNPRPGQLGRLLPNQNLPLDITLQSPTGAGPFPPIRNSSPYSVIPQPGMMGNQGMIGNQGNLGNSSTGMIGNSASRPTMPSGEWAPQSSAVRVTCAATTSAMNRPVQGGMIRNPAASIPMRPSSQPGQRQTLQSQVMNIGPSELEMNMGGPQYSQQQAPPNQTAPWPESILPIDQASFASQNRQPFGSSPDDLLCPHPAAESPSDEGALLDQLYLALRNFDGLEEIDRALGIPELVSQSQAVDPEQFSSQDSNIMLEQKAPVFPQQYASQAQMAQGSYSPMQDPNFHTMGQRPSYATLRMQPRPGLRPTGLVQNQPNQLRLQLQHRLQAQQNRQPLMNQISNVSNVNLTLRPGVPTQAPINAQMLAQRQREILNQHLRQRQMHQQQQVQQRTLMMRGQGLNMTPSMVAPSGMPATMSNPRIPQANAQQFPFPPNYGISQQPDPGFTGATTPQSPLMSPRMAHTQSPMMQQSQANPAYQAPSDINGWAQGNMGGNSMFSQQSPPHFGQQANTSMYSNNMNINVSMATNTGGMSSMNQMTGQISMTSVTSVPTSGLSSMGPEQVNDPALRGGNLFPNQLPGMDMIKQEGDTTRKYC
compound,measurement,setting,value
O=S1(=O)c2c(cccc2N2CCCC2)O[C@H](COCc2ccccc2)CN1C1CC1,inhibition,[1],-4.17%
same,inhibition,[2],1.77%
COc1cc(C(=O)NCC2(c3ccccc3)CCCC2)ccc1OC(C)C,inhibition,[1],1.07%
same,inhibition,[2],2.19%
Cc1ncc(CO)c(/C=N/NC(=O)c2cccc(S(=O)(=O)N3CCCC3)c2)c1O,inhibition,[1],-12.6%
same,inhibition,[2],15.4%
COc1ccccc1C(=O)NNC(=O)CCN1C(=O)/C(=C\c2ccccc2)SC1=S,inhibition,[1],-8.51%
same,inhibition,[2],9.19%
COc1ccc(NS(=O)(=O)c2cc(NC(=O)/C=C/c3cc(OC)c(OC)c(OC)c3)ccc2N2CCCCC2)cc1,inhibition,[1],11%
same,inhibition,[2],29.4% (active)
O=C1NC[C@@H](Cc2ccc(O)cc2)N(CCc2cccc(F)c2)C1=O,inhibition,[3],-20.2%
same,inhibition,[4],-26.9%
same,inhibition,[5],4.3%
same,inhibition,[6],5.14%
CNS(=O)(=O)c1ccc2c(c1)[nH]c(=S)n2C,inhibition,[1],10.3%
same,inhibition,[2],10.3%
Cc1ccc(-c2nn(-c3ccccc3)cc2/C=C/C(=O)Nc2cccc(S(N)(=O)=O)c2)cc1,inhibition,[1],26.6% (active)
same,inhibition,[2],48.1% (active)
CC[C@@H](C)[C@H](NC(=O)CCc1c(C)c2cc3c4c(oc3c(C)c2oc1=O)CCCC4)C(=O)O,inhibition,[3],40.8% (active)
same,inhibition,[4],59.5% (active)
same,inhibition,[5],22.3% (active)
same,inhibition,[6],24.8%
CCOCC(=O)NCc1ccc2c(c1)cc(C)n2C,inhibition,[1],6.46%
same,inhibition,[2],6.18%
O=C(N/N=C/c1ccco1)c1ccc(C(=O)N/N=C/c2ccco2)o1,inhibition,[1],-19.7%
same,inhibition,[2],28.2% (active)
COc1ccc(/C=C2/SC(=O)N(CCCCCC(=O)Nc3ccccc3C(=O)O)C2=S)cc1,inhibition,[3],53.8% (active)
same,inhibition,[4],63.9% (active)
same,inhibition,[5],29.6% (active)
same,inhibition,[6],17.7%
COc1ccc(C(=O)NC(=S)NNC(=O)CCc2ccccc2)cc1,inhibition,[1],4.22%
same,inhibition,[2],13%
Cc1cc(C(=O)CCC(=O)NNC(=O)c2ccccc2O)c(C)s1,inhibition,[1],-14.4%
same,inhibition,[2],11.4%
O=S(=O)(O)c1cc2onnc2c2ccccc12,inhibition,[1],11%
same,inhibition,[2],4.6%
COc1ccc(CC(=O)N/N=C/c2cc([N+](=O)[O-])cc(Br)c2O)cc1,inhibition,[1],-11.9%
same,inhibition,[2],40% (active)
O=C(Nc1cccc(-c2nc3ccccc3[nH]2)c1)c1ccc(C(=O)Nc2cccc(-c3nc4ccccc4[nH]3)c2)cc1,inhibition,[1],9.76%
same,inhibition,[2],10.8%
O=C1C(Cc2ccc(O)cc2)NC(=S)N1Cc1ccccc1 (stereo not drawn),inhibition,[1],-2.95%
same,inhibition,[2],-0.37%
C=CCn1c(=O)c(C(=O)Nc2ncccc2O)c(O)c2ccccc21,inhibition,[1],-7.93%
same,inhibition,[2],16.6%
Oc1ccc(N=Cc2c(O)ccc3ccccc23)cc1,inhibition,[1],-3.16%
same,inhibition,[2],4.09%
Cc1ccc(O)c(/C=N/NC(=O)COc2ccc3c(C)cc(=O)oc3c2)c1,inhibition,[1],-10.9%
same,inhibition,[2],46.1% (active)
O=C(O)c1ccc(N/N=C/c2cn(-c3ccccc3)nc2-c2cccs2)cc1,activation,[7],19.1% (active)
same,activation,[8],0.89%
O=C(N/N=C\C1CC=CCC1)c1ccc(Br)o1 (stereo not drawn),activation,[9],-0.16%
same,activation,[10],0.29%
COc1ccccc1OCC(=O)O/N=C(\N)c1ccccn1,activation,[9],0.86%
same,activation,[10],5.68% (active)
C/C(=N/NC(=S)Nc1ccccc1)c1ccc2c(c1)OCO2,activation,[9],0.01%
same,activation,[10],0.89%
Cc1ccccc1Nc1nnc(SCC(=O)c2cc3ccccc3o2)s1,activation,[9],-0.11%
same,activation,[10],1.9%
Cc1cccc(-c2nc3ccccc3c(=O)n2NC(=O)Cc2ccc(Cl)cc2)c1,activation,[9],-0.04%
same,activation,[10],0.97%
CC(C)(C)OC(=O)N/N=C/c1ccc(C(=O)O)cc1,activation,[9],-0.15%
same,activation,[10],0.76%
COc1ccc(-c2c3c(=O)n(C)c(=O)n(C)c3cn2-c2cccc(OC)c2)cc1,activation,[9],-0.23%
same,activation,[10],3.87%
CCc1cc2c(=O)c(-c3ccon3)c(N)oc2cc1OC,activation,[9],0.84%
same,activation,[10],6.18% (active)
O=C(c1cc(-c2ccccc2O)on1)N1CCCC1,activation,[9],0.82%
same,activation,[10],6.57% (active)
CCCc1cc(C(=O)Nc2ccc(Cl)cn2)cs1,activation,[9],1.33%
same,activation,[10],4.99%
O=C(OCC(=O)c1c[nH]c2ccccc12)c1cccc(O)c1,activation,[9],0.27%
same,activation,[10],7.43% (active)
CC(C)(C)NC(=O)C(c1ccncc1)N(C(=O)CNC(=O)c1ccco1)c1ccc2c(c1)OCO2 (stereo not drawn),activation,[9],-0.43%
same,activation,[10],-0.59%
N#Cc1c(NC(=O)C2CCCO2)sc2c1CCCCC2 (stereo not drawn),activation,[9],1.18%
same,activation,[10],6.65% (active)
CN(CC(=O)Nc1cccc(F)c1)C(=O)C1CC(=O)N(CCc2ccccc2)C1 (stereo not drawn),activation,[9],-0.05%
same,activation,[10],4.2%
